The nature of assay [1]: Cell Viability - LYMP2-002 (AID 977).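 Note: compound exposure lasted 24 h at 37 °C.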 The essentials:
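Cytotoxicity is scored as concentration-dependent loss of cellular ATP in a human lymphoblastoid line after 24 hr compound treatment at 37 C. AC50 is obtained by modelling concentration-response data with the Hill equation.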

Assay [2] can be described thus: qHTS assay for small molecule antagonists of the retinoid-related orphan receptor gamma (ROR-gamma) signaling pathway - cell viability counter screen (AID 720652; active = well fitted curve in the direction sought with a large enough effect in the repeat runs; an effect the other way counts as inactive or inconclusive;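 note: compound exposure lasted 16 hr before ATP read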). The procedure, abridged:
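Counter screen in CHO cells carrying TET-inducible ROR-gamma and an ROR response element-luciferase reporter; cells plated 5 hr, compound pinned, doxycycline added, then 16 hr at 37 C. Viability read as intracellular ATP by CellTiter-Glo luminescence.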
Background: In qHTS, concentration-response curves come from the screen itself.

Records with an inconclusive call do not appear. Activity calls are given as the source filed them. Unless noted, calls come from the whole dose curve; as a rule, active = well fitted curve in the direction sought with a large enough effect; inconclusive = small, poorly fitted or top-dose-only effect, or another doubt; inactive = no such curve, though single readings can be large; an effect the other way counts as inactive or inconclusive.
Potency is the fitted concentration of half-maximal effect.

Take `O=Nc1ccc(Nc2ccccc2)cc1`: in assay [1], the Potency is 5.01 µM (active). Take `C=C1CC[C@H](O)C/C1=C/C=C1\CCC[C@]2(C)[C@@H]([C@H](C)CCCC(C)C)CC[C@@H]12`: the Potency in assay [2] is 66.8 µM (active).
